{"source": "PubChem BioAssay AID492956", "about": "(The Scripps Research Institute Molecular Screening Center, 2010)", "note": "The campaign covered roughly 340,000 compounds. About 3,300 (0.97%) were called active.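 The calls were made as follows: active = inhibition above the mean over all tested compounds plus 3 SD (cut at about 30% in these data); inactive = the rest.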 For the sample, actives were picked, then their nearest neighbours and some compounds at random.", "data": [{"target": "Platelet-activating factor acetylhydrolase 2, cytoplasmic (Homo sapiens) (UniProt Q99487)", "assay": "PAFAH2 enzyme inhibitors, primary screen, biochemical, fluorescence polarization, human (AID 492956);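 also: inhibitors block probe labeling of enzyme so polarization drops; 0% = enzyme with DMSO and 100% = wells lacking PAFAH2 protein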", "conditions": "recombinant PAFAH2, FP-rhodamine activity probe, at 3.39 µM, active compounds read high", "values": [{"smiles": "CCCN(CC(=O)Nc1ccccc1C)C(=O)c1ccc2[nH]c3c(c2c1)CC(C)CC3", "note": "(centres undefined)", "inhibition": "8.67% (inactive)"}, {"smiles": "N#CCC(=O)Nc1ccc(C(=O)OCC(=O)Nc2sc3c(c2C#N)CCCC3)cc1", "inhibition": "-11.9% (inactive)"}, {"smiles": "O=C(c1cccnc1)N(Cc1ccccc1)C(=O)c1cccnc1", "inhibition": "3.92% (inactive)"}, {"smiles": "Cc1cc(C(=O)NCCc2ccc(Cl)cc2)c(C)o1", "inhibition": "4.91% (inactive)"}, {"smiles": "O=C1NC(c2ccc(-c3ccccc3[N+](=O)[O-])o2)C(C(=O)c2ccc(Cl)cc2)C(O)(C(F)(F)F)N1", "note": "(centres undefined)", "inhibition": "1.45% (inactive)"}, {"smiles": "CC1CCc2c(sc3c2C2=NS(=O)(=O)CCN2C=N3)C1", "note": "(centres undefined)", "inhibition": "0.66% (inactive)"}, {"smiles": "O=C(OCC(=O)c1cccs1)C1=COCCO1", "inhibition": "17.6% (inactive)"}, {"smiles": "COc1ccc(Cl)cc1C(=O)OCC(=O)NCc1cccs1", "inhibition": "1.83% (inactive)"}, {"smiles": "COc1cccc(/C=C/C(=O)OCC(=O)N2CCN(c3ccccc3)CC2)c1", "inhibition": "1.44% (inactive)"}, {"smiles": "Cc1cccc(C(=O)Nc2ccc(C(=O)N/N=C/c3cccc(C)n3)cc2)c1", "inhibition": "-6.77% (inactive)"}, {"smiles": "CCc1cccc(C)c1NC(=O)COC(=O)CNC(=O)c1cccs1", "inhibition": "5.02% (inactive)"}, {"smiles": "COc1cccc(N(C(=O)c2snc(C(N)=O)c2N)C(C(=O)NCC2CCCO2)c2c[nH]c3ccccc23)c1", "note": "(centres undefined)", "inhibition": "-0.32% (inactive)"}, {"smiles": "COc1cnn(-c2ccc([N+](=O)[O-])cc2)c(=O)c1Cl", "inhibition": "5.97% (inactive)"}, {"smiles": "CC(=O)Cn1cnc2c(cnn2-c2ccccc2)c1=O", "inhibition": "-0.98% (inactive)"}, {"smiles": "COc1ccc(S(=O)(=O)NCC(=O)NCc2cc(=O)n(C)c(=O)n2C)cc1F", "inhibition": "-4.5% (inactive)"}, {"smiles": "COc1ccc(-c2nc3c(s2)CCc2onc(-c4ccc(Br)cc4)c2-3)cc1", "inhibition": "-1.79% (inactive)"}, {"smiles": "O=C(COC(=O)c1ccc(O)cc1O)NNC(=O)c1cccs1", "inhibition": "6.29% (inactive)"}, {"smiles": "CCC(C)(C)c1ccc(Oc2ccc(NC(=O)COC(=O)C3=COCCO3)cc2)cc1", "inhibition": "55.4% (active)"}, {"smiles": "Nc1ccc2nc3c(=O)[nH]c(=S)[nH]c3nc2c1", "inhibition": "58.3% (active)"}, {"smiles": "Cc1cc(=O)oc2c3c(cc(OCC(=O)NCCC(=O)N[C@@H](C)C(=O)O)c12)OC(C)(C)CC3", "inhibition": "6.3% (inactive)"}, {"smiles": "CC(=O)c1nn(-c2ccc(C)cc2)cc1C(=O)c1cccc(Br)c1", "inhibition": "1.51% (inactive)"}, {"smiles": "N#Cc1cccc(NC(=O)COC(=O)c2ccccc2C(=O)c2ccc(Cl)c([N+](=O)[O-])c2)c1", "inhibition": "58.9% (active)"}, {"smiles": "Cc1nc([N+](=O)[O-])nn1C12CC3CC(CC(Br)(C3)C1)C2", "inhibition": "4.57% (inactive)"}, {"smiles": "COc1ccccc1NC(=O)COC(=O)c1ccccc1SCC(=O)N1CCCC1", "inhibition": "16.2% (inactive)"}, {"smiles": "O=C(CSc1nnc(COc2ccc(Cl)cc2)n1Cc1ccco1)N1CCNC1=O", "inhibition": "6.03% (inactive)"}, {"smiles": "CCc1ccc(C2C(C#N)=C(N)N(N3CCOCC3)C3=C2C(=O)CC(C)(C)C3)s1", "note": "(centres undefined)", "inhibition": "0.28% (inactive)"}, {"smiles": "Clc1c(OCCCn2ccnc2)ccc2ccccc12", "inhibition": "0.49% (inactive)"}, {"smiles": "CCn1c(CNC(=O)c2ccccc2)nnc1SCC(=O)N1CCN(c2ccccc2)CC1", "inhibition": "-4.72% (inactive)"}, {"smiles": "COCCCNC(=O)c1c(F)c(F)c(F)c(F)c1F", "inhibition": "-4.37% (inactive)"}, {"smiles": "CCOc1c(OC)cccc1C(=O)NCC1(c2ccccc2)CCCC1", "inhibition": "-1.33% (inactive)"}, {"smiles": "CCO[C@@H]1OC(C(=O)NCc2nc3ccccc3[nH]2)=C[C@H](C2CCCCC2)[C@H]1CCCO", "inhibition": "-12.7% (inactive)"}, {"smiles": "OCC[C@H]1C[C@H](O)[C@@H](O)[C@]2(Cc3ccccc3CO2)O1", "inhibition": "8.82% (inactive)"}, {"smiles": "Cc1ccc2c(c1)N(C(=O)CCC(=O)N1CCc3ccccc3C1)CCO2", "inhibition": "1.77% (inactive)"}, {"smiles": "C[C@@H]1CC[C@]2(O[C@@H](CCO)C[C@H](O)[C@H]2O)O1", "inhibition": "-8.93% (inactive)"}, {"smiles": "COc1ccc(CNC(=O)COC(=O)c2sccc2C)cc1OC", "inhibition": "5.02% (inactive)"}, {"smiles": "COC(=O)C1CCN(C(=O)c2ccc3oc(Cc4ccc(Cl)cc4)nc3c2)CC1", "inhibition": "-2.24% (inactive)"}, {"smiles": "CC1CC1C(=O)OCC(=O)Nc1cccc(F)c1", "note": "(centres undefined)", "inhibition": "78.9% (active)"}, {"smiles": "CC(OC(=O)c1ccc(S(=O)(=O)N2CCOCC2)cc1)c1ccccc1", "note": "(centres undefined)", "inhibition": "2.29% (inactive)"}, {"smiles": "COCCNC(=O)/C(C#N)=C/c1cccc(OCc2ccccc2)c1", "inhibition": "30.2% (active)"}, {"smiles": "COc1ccc(SCc2noc(C(=O)NCC3CCCO3)c2C(=O)O)cc1", "note": "(centres undefined)", "inhibition": "0.7% (inactive)"}, {"smiles": "CC(C)(C)c1ccccc1NC(=O)CN1C(=O)NC2(CCCC2)C1=O", "inhibition": "-2.59% (inactive)"}, {"smiles": "O=C(COC(=O)c1ccccc1SCC(=O)NC1CCCCC1)NC1CCCCC1", "inhibition": "59.5% (active)"}, {"smiles": "Cc1ccc2c(c1)N(CC(=O)NCC1CCCO1)C(=O)CO2", "note": "(centres undefined)", "inhibition": "3.2% (inactive)"}, {"smiles": "Cc1oc2cc(Br)c(O)c(Br)c2c1C(=O)c1ccccc1", "inhibition": "59.6% (active)"}, {"smiles": "Cn1c(Cn2nnc3ccccc32)nnc1SCC(=O)c1ccccc1F", "inhibition": "-0.21% (inactive)"}, {"smiles": "O=C(COC(=O)c1ccc(F)cc1)Nc1ccc2c(c1)OCO2", "inhibition": "81% (active)"}, {"smiles": "O=C(Oc1cccc(C(=S)N2CCOCC2)c1)c1cccc(Cl)c1", "inhibition": "5.91% (inactive)"}, {"smiles": "O=c1[nH]n(-c2ccc([N+](=O)[O-])cc2)c(=O)c2ccccc12", "inhibition": "32.5% (active)"}, {"smiles": "Cc1cc(NC(=O)COC(=O)/C=C/c2ccc(C)o2)no1", "inhibition": "33.3% (active)"}, {"smiles": "CC(=O)Nc1cccc(C(=O)OCC(=O)Nc2nnc(-c3ccccc3)o2)c1", "inhibition": "4.32% (inactive)"}, {"smiles": "Cc1onc(C(=O)NCc2ccc(F)cc2)c1[N+](=O)[O-]", "inhibition": "-3.19% (inactive)"}, {"smiles": "CCOC(=O)c1ccc(NC(=O)CNC(=O)c2ccco2)cc1", "inhibition": "1.1% (inactive)"}, {"smiles": "O=[N+]([O-])c1ccc(C=Nc2ccc(Cl)cc2Cl)s1", "inhibition": "63.8% (active)"}, {"smiles": "Cc1cc(C)cc(NC(=O)CCN2C(=O)c3ccccc3C2=O)c1", "inhibition": "-14% (inactive)"}, {"smiles": "CC(OC(=O)CNC(=O)c1ccco1)C(=O)Nc1ccc(Cl)cn1", "note": "(centres undefined)", "inhibition": "-0.78% (inactive)"}, {"smiles": "COc1ccc(F)cc1C(=O)COC(=O)c1n[nH]c(=O)c2ccccc12", "inhibition": "0.13% (inactive)"}, {"smiles": "C=CCNc1nnc(SCC(=O)N2CCCCC2)c2ccccc12", "inhibition": "-3.63% (inactive)"}, {"smiles": "O=C(OCc1nc2ccccc2[nH]1)C1CCCCC1", "inhibition": "59.9% (active)"}, {"smiles": "Cn1nccc1NC(=O)CC(CC(=O)O)c1ccccc1", "note": "(centres undefined)", "inhibition": "4.64% (inactive)"}, {"smiles": "Cc1ccc(NC(=O)Cc2nc(COC(=O)C(C)NS(=O)(=O)c3ccc(C)cc3)cs2)cc1", "note": "(centres undefined)", "inhibition": "67.5% (active)"}, {"smiles": "CCc1c(SCCC(=O)O)nc2ccccc2c1C", "inhibition": "33% (active)"}, {"smiles": "CC(=O)NC(CC(=O)Nc1nccs1)c1ccccc1", "note": "(centres undefined)", "inhibition": "0.3% (inactive)"}, {"smiles": "COC(=O)c1ccc(CN2CCC(CO)(Cc3ccc(OC)cc3)CC2)cc1", "inhibition": "-1.13% (inactive)"}, {"smiles": "Cc1ccc(C(=O)NCC(=O)OCC(=O)NC2CCCCCCC2)cc1", "inhibition": "-6.95% (inactive)"}, {"smiles": "O=C(NCc1ccccc1Cl)c1csc2c1CCCCC2", "inhibition": "3.83% (inactive)"}, {"smiles": "C=CCOc1ccc(/C=C/C(=O)OCC(=O)NC(C)c2ccc(F)cc2)cc1", "note": "(centres undefined)", "inhibition": "33.1% (active)"}, {"smiles": "Cc1ccc(/C=C/C(=O)O)cc1S(=O)(=O)N1CCC(Cc2ccccc2)CC1", "inhibition": "2.39% (inactive)"}, {"smiles": "COc1ccc(C(=O)ON=C2c3ccccc3-c3ccccc32)cc1OC", "inhibition": "72.8% (active)"}, {"smiles": "COc1ccc(S(=O)(=O)N2CN(CCc3ccc(OC)c(OC)c3)c3nc4ccccc4nc32)cc1", "inhibition": "8.38% (inactive)"}, {"smiles": "Cc1cccc(CN2CCN(Cc3cnn(-c4ccccc4F)c3)CC2CCO)n1", "note": "(centres undefined)", "inhibition": "-6.68% (inactive)"}, {"smiles": "CCC(CC)c1nnc(NC(=O)c2nn(C)c(=O)c3ccccc23)s1", "inhibition": "0.88% (inactive)"}, {"smiles": "N#Cc1ccccc1Sc1ccccc1C(=O)OCC(=O)NC1CCCCC1", "inhibition": "31% (active)"}, {"smiles": "N=C1C(c2nc3ccccc3s2)=C(O)CN1NC(=O)c1ccc([N+](=O)[O-])cc1", "inhibition": "8.9% (inactive)"}, {"smiles": "Cc1ccc(-n2ncc3c(=O)n(-c4ccc(C)c(C)c4)c(-c4ccco4)nc32)cc1", "inhibition": "-1.39% (inactive)"}, {"smiles": "O=C(OCc1ccccc1F)c1ccc2c(c1)OCCO2", "inhibition": "14.7% (inactive)"}, {"smiles": "N/C(=N\\OS(=O)(=O)c1cccc([N+](=O)[O-])c1)c1ccncc1", "inhibition": "-0.37% (inactive)"}, {"smiles": "CC(=O)Nc1ccc(S(=O)(=O)NCC2CCC(C(=O)NCCc3ccccc3)CC2)cc1", "note": "(centres undefined)", "inhibition": "6.72% (inactive)"}, {"smiles": "C=CCN(C(=O)c1cc(C)cc(C)c1)C1(C(=O)Nc2ccccc2)CCN(C(C)C)CC1", "inhibition": "-2.17% (inactive)"}, {"smiles": "COc1cc(C)c(C)cc1S(=O)(=O)N1CCCc2ccccc21", "inhibition": "-5.07% (inactive)"}, {"smiles": "CC(C)Nc1nnc(SC(C)C(=O)N(C)C2CCCCC2)s1", "note": "(centres undefined)", "inhibition": "9.89% (inactive)"}, {"smiles": "CC1CC(C)CN(c2ccc(S(=O)(=O)N3CCOCC3)cc2)C1", "note": "(centres undefined)", "inhibition": "13.7% (inactive)"}, {"smiles": "COc1ccc(C(=O)OCC(=O)NCCCc2ccccc2)cc1OC", "inhibition": "55.4% (active)"}, {"smiles": "COc1cc(C(=O)OCC(=O)NC(C)CCc2ccccc2)cc(OC)c1OC", "note": "(centres undefined)", "inhibition": "5.21% (inactive)"}, {"smiles": "COCCNC(=O)Nc1ccc2nc(-c3ccco3)c(-c3ccco3)nc2c1", "inhibition": "35.8% (active)"}, {"smiles": "O=C(OCC(=O)N1CCN(C(=O)c2ccco2)CC1)c1ccccc1Cc1ccccc1", "inhibition": "10.9% (inactive)"}, {"smiles": "Cc1c(Cl)cnc(NC(=O)COC(=O)c2ccc(S(=O)(=O)NCc3ccco3)cc2)c1Cl", "inhibition": "22.8% (inactive)"}, {"smiles": "O=C(COC(=O)/C=C/c1cccc(Cl)c1)NCc1cccs1", "inhibition": "37% (active)"}, {"smiles": "Oc1c(Cl)cc(Cl)c(Cl)c1Cc1c(O)c(Cl)cc(Cl)c1Cl", "inhibition": "49.4% (active)"}, {"smiles": "CCCC(CCC(=O)OC)(C(=O)OCC)c1csc(N)n1", "note": "(centres undefined)", "inhibition": "3.59% (inactive)"}, {"smiles": "COc1ccc(S(=O)(=O)N2CCOCC2)cc1NC(=O)Cc1c(F)cccc1Cl", "inhibition": "43.5% (active)"}, {"smiles": "Clc1ccc(C2[C@H]3CN(CC4CCCCC4)[C@H](c4ccccc4)C34CC2(c2cccnc2)C4)cn1", "note": "(some centres undefined)", "inhibition": "-11.3% (inactive)"}, {"smiles": "C/C=C/C=C/C(=O)OCC(=O)Nc1ccc(Cl)cc1", "inhibition": "86.5% (active)"}, {"smiles": "CN(CC(=O)Nc1ccc(OC(F)F)cc1)S(=O)(=O)/C=C/c1ccccc1", "inhibition": "3.38% (inactive)"}, {"smiles": "CC1CCc2c(c3ccccc3[nH]c2=O)O1", "note": "(centres undefined)", "inhibition": "-0.64% (inactive)"}]}]}
